# Assay results as given in PubChem BioAssay (NCATS).
# Results filed as inconclusive are left out. The source made the active and inactive calls. Calls come from the whole dose curve; as a rule, active = well fitted inhibition curve with a large enough effect; inconclusive = small, poorly fitted or top-dose-only effect; inactive = flat fitted curve, though single readings scatter.
# Target: Calcium and integrin-binding protein 1 (Homo sapiens) (UniProt Q99828)
# Assay: Primary qHTS for Identification of Calcium Integrin Binding Protein 1 (CIB1) Competitor (AID 1508620); note: top concentration of the series differs between compounds
# Conditions: CIB1-GST / FITC-alphaIIb peptide fluorescence polarization; series mostly up to 114 µM; activity change, negative = inhibition: at the top concentration
# Summary of the method: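 Fluorescence polarization competition: GST-tagged CIB1 (1 uM final) preincubated with compound 15 min at room temperature, then FITC-labelled alphaIIb peptide (100 nM final) added. After 15 min at room temperature, polarization read at Ex 480/Em 540.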
# % is set by controls: 0 for no effect and ±100 for the full control effect.
# Sequence of Calcium and integrin-binding protein 1 (Homo sapiens) (Q99828 whole entry, looked up): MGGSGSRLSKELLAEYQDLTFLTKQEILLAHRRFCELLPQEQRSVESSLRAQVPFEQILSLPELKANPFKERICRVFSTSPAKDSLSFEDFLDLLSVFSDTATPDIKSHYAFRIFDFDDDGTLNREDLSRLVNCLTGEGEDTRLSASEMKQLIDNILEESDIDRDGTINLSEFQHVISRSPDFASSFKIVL
row,SMILES,"activity change, negative = inhibition"
1,CCCCCCc1ccc(O)cc1O,-1.05% (inactive)
2,CCCCC(=O)O[C@]1(C(=O)CO)CC[C@H]2[C@@H]3CCC4=CC(=O)CC[C@]4(C)[C@H]3[C@@H](O)C[C@@]21C,-2.91% (inactive)
3,C[C@]12CCC(=O)C=C1CC[C@H]1[C@@H]3CC[C@](O)(C(=O)CO)[C@@]3(C)C[C@H](O)[C@@]12F,-1.46% (inactive)
4,CN1CCC(=C2c3ccccc3Sc3ccccc32)CC1,2.72% (inactive)
5,C#C[C@]1(O)CC[C@H]2[C@@H]3CCc4cc(OC5CCCC5)ccc4[C@H]3CC[C@@]21C,2.48% (inactive)
6,Cc1cccc(C)c1NC(=O)CN1CCN(CCCC(c2ccc(F)cc2)c2ccc(F)cc2)CC1,1.91% (inactive)
7,CC[N+](CC)(CCNC(=O)C(=O)NCC[N+](CC)(CC)Cc1ccccc1Cl)Cc1ccccc1Cl,-4.21% (inactive)
8,CC(C)(C)CC(C)(C)c1ccc(O)c(Cc2ccc(Cl)cc2Cl)c1,-21.4% (inactive)
9,Cc1cccn2c(=O)c(-c3nnn[nH]3)cnc12,-8.73% [at 57.7 µM] (inactive)
10,NCCc1ccn[nH]1,-2.01% (inactive)
11,NC(CO)(CO)CO,-11.5% (inactive)
12,COc1cc2c(cc1OC)[C@@H]1CC(=O)[C@@H](CC(C)C)CN1CC2,-8.22% (inactive)
13,NC(=O)CC[C@@H]1NC(=O)[C@H](Cc2ccccc2)NC(=O)[C@H](Cc2ccc(O)cc2)NC(=O)CCSSC[C@@H](C(=O)N2CCC[C@H]2C(=O)N[C@@H](CCCN=C(N)N)C(=O)NCC(N)=O)NC(=O)[C@H](CC(N)=O)NC1=O,2.58% (inactive)
14,OC[C@@H](O)[C@@H](O[C@@H]1O[C@H](CO)[C@H](O)[C@H](O)[C@H]1O)[C@H](O)[C@@H](O)CO,0.798% (inactive)
15,CC/C(=C(/CC)c1ccc(O)cc1)c1ccc(O)cc1,-0.326% (inactive)
